Source: PubChem (several laboratories)
Sampled rows, rich in hits. Any-hit rate of the full collection: about 4.7%.
EBI2 antag = EBI2 receptor antagonists, beta-arrestin recruitment, primary screen, cell-based, luminescence, 7a,25-OHC stimulation, uHTS; G-protein coupled receptor 183 (Homo sapiens), P32249; 7a,25-OHC stimulated; inhibition, % at 5 µM; 360,000 compounds, 0.81% hits; AID 651636, 2012; in the data active means inhibition above about 38%;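 further: enzyme fragment complementation signal reports receptor beta-arrestin coupling in cells; 0% = agonist plus DMSO wells and 100% = wells without agonist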
Target sequence (P32249 whole entry, looked up, the tested form may be a part): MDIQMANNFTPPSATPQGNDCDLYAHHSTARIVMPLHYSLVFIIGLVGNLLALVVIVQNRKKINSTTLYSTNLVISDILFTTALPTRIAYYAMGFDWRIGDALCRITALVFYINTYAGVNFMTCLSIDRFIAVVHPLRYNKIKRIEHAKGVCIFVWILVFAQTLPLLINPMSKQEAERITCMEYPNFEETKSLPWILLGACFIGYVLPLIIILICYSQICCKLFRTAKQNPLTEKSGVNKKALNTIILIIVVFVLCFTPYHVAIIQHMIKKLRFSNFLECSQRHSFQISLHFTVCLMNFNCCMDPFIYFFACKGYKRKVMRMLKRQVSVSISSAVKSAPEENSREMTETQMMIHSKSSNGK
TIM10 inh = growth inhibitors of isogenic TIM10 control yeast, primary screen, counter-screen for tim10-1 yeast inhibitor project, luminescence, uHTS; S. cerevisiae TIM10 strain growth, BacTiter-Glo luminescence, 24 h; inhibition, % at 10 µM; 330,000 compounds, 1.4% hits;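 active means inhibition of 40% or more at the single tested concentration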;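 further: wild-type TIM10 isogenic control strain grown at permissive 25 °C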
tim10-1 inh = growth inhibitors of tim10-1 mutant yeast, primary screen, luminescence, uHTS. inhibition, % at 20 µM. S. cerevisiae tim10-1 ts strain growth, BacTiter-Glo, 24 h. 330,000 compounds, 2.2% hits. AID 463190, 2010;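 active means inhibition of at least 40%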;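 further: mutant grown at 25 °C; 0% = DMSO wells with yeast and 100% = wells holding no yeast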
PfHsp90 set2 = growth inhibition of PfHsp90-expressing yeast, primary screen, antimalarial PfHsp90 inhibitor project, S. cerevisiae, BacTiter-Glo luminescence, single point, set 2. BacTiter-Glo ATP, 48 h; yeast lacking PDR1 and PDR3 efflux regulators. inhibition, % at 9.4 µM. 310,000 compounds, 0.32% hits;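 active means every replicate shows inhibition above about 80%, whatever the replicate mean, limit read from the data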;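 further: 0% = DMSO neutral controls and 100% = 20 µM radicicol positive controls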
tim23-1 inh = growth inhibitors of tim23-1 mutant yeast, primary screen, luminescence, uHTS | 330,000 compounds, 1.3% hits | S. cerevisiae tim23-1 growth, BacTiter-Glo luminescence, 24 h | inhibition, % at 20 µM;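 active means growth inhibition of the mutant yeast at or above 50%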;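 further: temperature-sensitive mutant grown at 25 °C; plate controls were DMSO-treated mutant yeast for no effect and medium wells lacking yeast for full effect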
SKKanGAS inh = S. pyogenes SKKanGAS growth inhibitors in kanamycin, primary screen, streptokinase expression inhibitor project, SKKanGAS strain, BacTiter-Glo luminescence; 6 h; inhibition, % at 7.5 µM; 300,000 compounds, 1.3% hits; AID 1662, 2009;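 active means mean replicate score, as percent of positive control median, at least 50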;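 further: strain carries kanamycin resistance gene driven by streptokinase promoter and grows in 40 µg/ml kanamycin; loss of luminescence reflects streptokinase promoter inhibition or plain growth inhibition; 0% = median of DMSO wells and 100% = positive control at its reference dose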
tim10-1 conf = growth inhibitors of tim10-1 mutant yeast, confirmation, single concentration, luminescence, S. cerevisiae | shares compounds with tim10-1 inh | S. cerevisiae tim10-1 ts strain growth, BacTiter-Glo, 24 h | inhibition, % at 20 µM | 7,400 compounds, 56% hits | AID 463213, 2010;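 active means inhibition of yeast growth at or above a set limit in either of two repeat tests at 20 µM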;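 further: tim10-1 mutant grown at permissive 25 °C to find synthetic lethal compounds; 0% = DMSO yeast wells and 100% = medium wells without yeast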
tim10 confirm = growth inhibitors of wild-type TIM10 yeast, confirmation, counter-screen for tim10-1 synthetic lethality project, single concentration, luminescence, S. cerevisiae | inhibition, % at 10 µM | S. cerevisiae tim10 strain growth, BacTiter-Glo luminescence, 24 h | 4,600 compounds, 63% hits | shares compounds with TIM10 inh;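 active means inhibition of yeast growth at or above a set limit in either of two replicates at 10 µM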;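 further: this counterscreen used the strain with wild-type TIM10; 0% = yeast with DMSO and 100% = medium wells lacking yeast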
tim23-1 conf = tim23-1 mutant yeast growth inhibitors, confirmation, luminescence, single concentration. shares compounds with tim23-1 inh. S. cerevisiae tim23-1 growth, BacTiter-Glo luminescence, 24 h. inhibition, % at 20 µM. 4,400 compounds, 83% hits;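 active means inhibition above about 39% in either of two replicate wells at 20 µM, limit read from the data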;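 further: temperature-sensitive tim23-1 mutant grown at 25 °C; 0% = DMSO wells with yeast and 100% = medium wells without yeast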
* hit, by the source's call.

What do the screens show for `CCOC(=O)C1=C(Cc2ccc(F)cc2)C(=O)c2ccccc2C1=O`?
EBI2 antag: 3; TIM10 inh: 64*; tim10-1 inh: 57*; PfHsp90 set2: -70; tim23-1 inh: 66*; SKKanGAS inh: 38; tim10-1 conf: 68*; tim10 confirm: 57*; tim23-1 conf: 71*

How did Cn1nc(-c2ccccc2)c2ncc(C(F)(F)F)cc21 do in these assays?
EBI2 antag: 10; TIM10 inh: -2; tim10-1 inh: 4; PfHsp90 set2: -14; tim23-1 inh: 3; SKKanGAS inh: 4

What do the screens show for `N/C(=N\OC(=O)CCc1ccccc1)c1ccc(Br)cc1`?
EBI2 antag: 4; TIM10 inh: 61*; tim10-1 inh: 47*; PfHsp90 set2: 17; tim23-1 inh: 65*; SKKanGAS inh: 0; tim10-1 conf: 56*; tim10 confirm: 55*; tim23-1 conf: 46*

What do the screens show for `Nc1nnn(CC(=O)N/N=C/c2cccc(Cl)c2)n1`?
EBI2 antag: 4; TIM10 inh: 13; tim10-1 inh: 15; PfHsp90 set2: 1; tim23-1 inh: 5; SKKanGAS inh: 4

How did CCCC(=O)Nn1cnc2c(c1=O)C1(CCCCC1)Cc1ccccc1-2 do in these assays?
EBI2 antag: 14; TIM10 inh: 52*; tim10-1 inh: 41*; PfHsp90 set2: -8; tim23-1 inh: 53*; SKKanGAS inh: 1; tim10-1 conf: 44*; tim10 confirm: 40*; tim23-1 conf: 52*

Results for O=C(CCC1CCCC1)N[C@@H](Cc1ccc(O)cc1)C(=O)O ?
EBI2 antag: -17; TIM10 inh: 2; tim10-1 inh: -1; PfHsp90 set2: 10; tim23-1 inh: 4; SKKanGAS inh: 6

How did COCCNC(=O)C1(C)CCCN(C(=O)c2ccc(C)c(F)c2)C1 (configuration not stated) do in these assays?
EBI2 antag: -16

Results for CCOC1=C2CN(S(=O)(=O)c3ccc(C)cc3)[C@@H](c3ccc(CC)cc3)C[C@H]2[C@H]2C(=O)N(c3ccccc3)C(=O)[C@H]2C1 ?
EBI2 antag: 7

What do the screens show for `COC(=O)c1ccccc1NC(=O)CCC(=O)N1CC(C)Oc2ccc(C)cc21` (configuration not stated)?
EBI2 antag: 5; TIM10 inh: 10; tim10-1 inh: 18; PfHsp90 set2: 7; tim23-1 inh: 14; SKKanGAS inh: -2

How did COc1cccc(Nc2ccc([N+](=O)[O-])c3nonc23)c1 do in these assays?
EBI2 antag: -8; TIM10 inh: 30; tim10-1 inh: 57*; PfHsp90 set2: -15; tim23-1 inh: 70*; SKKanGAS inh: 4; tim10-1 conf: 22; tim23-1 conf: 78*

What do the screens show for `CCCCn1c(-c2cccs2)nc2nc3ccccc3nc21`?
EBI2 antag: -41; TIM10 inh: 31; tim10-1 inh: 51*; tim23-1 inh: 52*; SKKanGAS inh: 21; tim10-1 conf: 36*; tim23-1 conf: 66*

How did O=C(COC(=O)c1ccc([N+](=O)[O-])s1)NCc1ccccc1 do in these assays?
EBI2 antag: -8; TIM10 inh: 54*; tim10-1 inh: 41*; PfHsp90 set2: 9; tim23-1 inh: 51*; SKKanGAS inh: 3; tim10-1 conf: 41*; tim10 confirm: 32*; tim23-1 conf: 33

How did O=C(COC(=O)c1n[nH]c(=O)c2ccccc12)Nc1ccccc1F do in these assays?
EBI2 antag: 6; TIM10 inh: -8; tim10-1 inh: -1; PfHsp90 set2: 14; tim23-1 inh: 11

Results for N/C(=N\OC(=O)C1CCCCC1)c1cccc(Br)c1 ?
EBI2 antag: 11; TIM10 inh: 74*; tim10-1 inh: 67*; PfHsp90 set2: 24; tim23-1 inh: 75*; SKKanGAS inh: 10; tim10-1 conf: 62*; tim10 confirm: 58*; tim23-1 conf: 81*

What do the screens show for `Cc1ccc(NC(=O)Cn2c3ccc(F)cc3c3nc4n(c(=O)c32)CCS4)cc1F`?
EBI2 antag: 2; TIM10 inh: 6; tim10-1 inh: 29; PfHsp90 set2: 0; tim23-1 inh: 8; SKKanGAS inh: 17

Results for CCOC(=O)c1c(-c2ccccc2)csc1NC(=O)CCN1C(=O)c2ccccc2C1=O ?
EBI2 antag: -10; TIM10 inh: -19; tim10-1 inh: 17; PfHsp90 set2: -7; tim23-1 inh: 22; SKKanGAS inh: 5

Results for O=C(Oc1c(CN2CCOCC2)cc(Cl)c2cccnc12)c1cccs1 ?
EBI2 antag: 18; TIM10 inh: 42*; tim10-1 inh: 47*; PfHsp90 set2: 15; tim23-1 inh: 36; SKKanGAS inh: -1; tim10-1 conf: 41*; tim10 confirm: 26

What do the screens show for `CC(Oc1ccc(Cl)cc1Cl)C(=O)NC1=NN(c2ccccc2)C(=O)C1` (configuration not stated)?
EBI2 antag: 4; TIM10 inh: 11; tim10-1 inh: 52*; tim23-1 inh: 61*; SKKanGAS inh: 94*; tim10-1 conf: 33*; tim23-1 conf: -52

Results for O=C1c2cccc(O)c2C(=O)c2c(O)cc(CO)cc21 ?
TIM10 inh: 39; tim10-1 inh: 54*; tim23-1 inh: 71*; SKKanGAS inh: -10; tim10-1 conf: 39*; tim23-1 conf: 84*

How did CCOC(=O)c1ccc(NC(=O)c2nn(CC)cc2Br)cc1 do in these assays?
EBI2 antag: -2; TIM10 inh: 9; tim10-1 inh: 18; PfHsp90 set2: 4; tim23-1 inh: 21; SKKanGAS inh: -10
